Outcome data for twelve compounds are collected here from PubChem BioAssay AID651956 (Broad Institute, 2012).

Each structure is given as a SMILES string. Entries with a potency or affinity are not part of this list. Inconclusive results are not listed. Activity calls are given as the source filed them.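 How the source made its calls: active means in every test run, a fitted half-maximal concentration for signal decrease at or below twice the highest tested concentration; inconclusive means runs disagree, flat 30 to 70% decrease, or poor fit; inactive means the rest.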

This assay can be described thus: miR-122 activators in hepatoma reporter cells, dose response, cell-based, Huh7 psiCHECK-miR122, Renilla luciferase, cherry-picked (AID 651956).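 Further: Renilla luciferase from a miR-122 sensor reporter so lower signal means miR-122 activation.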 To be noted: 48 h; series mostly up to 35 µM.
As for `CCOc1cc(C(=O)NC(C)COC)cc(OCC)c1OCC` (configuration not stated), the outcome was inactive. In the case of `CN(C[C@H]1N[C@@H](CO)[C@H]1c1ccc(-c2cccc(F)c2)cc1)C(=O)C1CCC1`, the compound was classed as inactive. Turning to `CCCCCn1c(=O)[nH]c2cc(C(=O)NCCN3C(C)CCCC3C)ccc2c1=O` (configuration not stated), the result was inactive. As to `CC(C)NC(=O)Nc1ccc2c(c1)C(=O)N(C)[C@@H]1CC[C@@H](CC(=O)NCC(F)(F)F)O[C@@H]1CO2`, the outcome was inactive.

In the case of `CNC(=O)C[C@@H]1CC[C@H]2[C@@H](COc3ccc(NC(=O)c4ccc(C(F)(F)F)cc4)cc3C(=O)N2C)O1`, the result was inactive. Turning to `C/C=C/c1ccc([C@H]2[C@H](CO)N(C(C)=O)[C@H]2CN(C)C(=O)c2ccccn2)cc1`, the result was inactive. As for `CN1C(=O)c2cc(NC(=O)c3ccc4c(c3)OCO4)ccc2OC[C@H]2O[C@H](CC(=O)O)CC[C@@H]21`, the compound was called inactive. As for `CN1C(=O)c2cc(NC(=O)c3cccs3)ccc2OC[C@@H]2O[C@@H](CC(=O)NCCN3CCCCC3)CC[C@H]21`, the result was inactive. Turning to `O=C(Nc1ccccc1N1CCN(C(=O)c2ccc(Cl)cc2)CC1)c1cccnc1`, the result was inactive. For `CNC(=O)C[C@H]1CC[C@H]2[C@@H](COc3ccc(NC(=O)C4CC4)cc3C(=O)N2C)O1`, the outcome was inactive.

For `CCCNC(=O)Nc1ccc2c(c1)OC[C@H](C)N(CCC)C[C@H](C)[C@H](OC)CN(C)C2=O`, the outcome was inactive. As for `COc1ccc(-c2ccc(C#N)c(OC(=O)c3c(Cl)cccc3Cl)n2)cc1`, the result was inactive.
